Screening results from PubChem.
Compounds with a hit are over-represented: about 4% of the library has one in this group of screens.
Mtb FBA inh – inhibitors of M. tuberculosis fructose-bisphosphate aldolase; P9WQA3; purified M. tuberculosis FBA, fluorescence read-out; inhibition, % at 1 µM; 2.3% of 360,000 active; AID 588726
GDH-TPI counter-1 – counter-screen for M. tuberculosis FBA inhibitors: GDH-TPI coupled enzymes | AID 588335 | inhibition, % at 4.8 µM | 1.2% of 360,000 active | GDH-TPI coupled enzyme counterscreen, NADH absorbance; in the data active means inhibition above about 30%
Mtb betalactam – beta-lactam sensitization of Mtb H37Rv | M. tuberculosis H37Rv growth with meropenem, percent inhibition | 0.27% of 330,000 active | inhibition, % at 25 µM; call rule not given here;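 further: growth measured after seven days incubation then overnight dye step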
RecA splice inh – Mtb RecA intein splicing inhibition; P9WHJ3; cell-free RecA intein splicing, fluorescence; inhibition, % (no concentration beside the values); 0.75% of 290,000 active; in the data active means inhibition above about 30%; inconclusive means no clear call, values can overlap the other calls
Target sequence (P9WHJ3 whole entry, looked up, canonical isoform): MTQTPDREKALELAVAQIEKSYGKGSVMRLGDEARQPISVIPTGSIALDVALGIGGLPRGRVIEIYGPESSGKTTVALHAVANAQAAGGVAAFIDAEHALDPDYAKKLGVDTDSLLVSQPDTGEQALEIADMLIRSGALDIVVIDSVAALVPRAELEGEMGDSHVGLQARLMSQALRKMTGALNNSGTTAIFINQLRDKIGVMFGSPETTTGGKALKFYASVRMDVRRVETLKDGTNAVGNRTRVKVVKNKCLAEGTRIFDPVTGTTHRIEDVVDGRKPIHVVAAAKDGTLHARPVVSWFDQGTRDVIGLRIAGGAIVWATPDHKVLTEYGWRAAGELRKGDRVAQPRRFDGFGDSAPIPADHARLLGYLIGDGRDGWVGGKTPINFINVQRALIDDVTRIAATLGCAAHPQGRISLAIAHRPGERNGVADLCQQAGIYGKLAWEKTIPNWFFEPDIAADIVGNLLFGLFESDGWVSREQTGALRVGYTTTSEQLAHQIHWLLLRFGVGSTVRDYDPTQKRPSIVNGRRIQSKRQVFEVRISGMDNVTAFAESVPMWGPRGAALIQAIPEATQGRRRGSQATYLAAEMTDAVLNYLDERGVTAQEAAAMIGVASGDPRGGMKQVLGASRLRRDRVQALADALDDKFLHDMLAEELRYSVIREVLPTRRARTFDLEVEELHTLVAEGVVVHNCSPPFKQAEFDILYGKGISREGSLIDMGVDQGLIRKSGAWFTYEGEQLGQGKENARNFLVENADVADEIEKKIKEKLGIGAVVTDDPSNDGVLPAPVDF
Rv3671c inh – inhibits the M. tuberculosis serine protease Rv3671c; P9WHR9; inhibition, % at 5.96 µM; 0.048% of 320,000 active; in the data active means inhibition above about 38%;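 further: extracellular domain of Rv3671c used as enzyme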
Mtb UGM inh – Mtb UDP-galactopyranose mutase inhibition; P9WIQ1; purified UGM, fluorescence polarization probe displacement; inhibition, % at 10 µM; 0.06% of 320,000 active; AID 504406; in the data active means inhibition above about 10%, passing the limit was not always enough; inconclusive means no clear call, values can overlap the other calls
Mtb FBA confirm – confirmation of M. tuberculosis fructose-bisphosphate aldolase inhibitors; shares compounds with Mtb FBA inh; purified M. tuberculosis FBA, fluorescence read-out; inhibition, % at 1 µM; 78% of 5,600 active
GDH-TPI counter-2 – inhibits GDH-TPI coupling enzymes, flagging Mtb FBA hits; inhibition, % at 1 µM; GDH-TPI coupled enzyme counterscreen, fluorescence; shares compounds with Mtb FBA inh; 81% of 5,600 active; in the data active means inhibition above about 10%
Large screens that a line does not name were inactive (follow-up assays come after a bar, where shown). Unless noted, no stated cut-off is given here; in the data, active means inhibition above about 27%; inactive means the rest.

O=C(COc1ccccc1-c1ccccc1)NNC(=O)NC1CCCCC1	none
CC(NC(=O)C1CC(=O)N(c2ccc3c(c2)OCCO3)C1)c1ccccc1 (configuration not stated)	none (no result: Mtb betalactam, RecA splice inh, Rv3671c inh, Mtb UGM inh)
COC(=O)/C=c1\[nH]c2nnc(C)n2c1=O	Mtb FBA inh 84.3 | Mtb FBA confirm active | GDH-TPI counter-2 active
CCN(CC)CCNc1nc(SC)nc2sc3c(c12)CCN(C)C3	Mtb FBA inh 41 | Mtb FBA confirm 97 | GDH-TPI counter-2 75
COc1ccc2cc(C(=O)NCc3ccccc3)c(=O)oc2c1	Mtb FBA inh 32.9 | Mtb FBA confirm 65.3 | GDH-TPI counter-2 49.6
COC(=O)C1=C(C)N(C)C(=S)NC1c1c(OC)ccc2ccccc12 (configuration not stated)	none
CC1=CC(c2ccccc2)n2nc(NC(=O)CCCC(=O)O)nc2N1 (configuration not stated)	Mtb FBA inh 61.7 | Mtb FBA confirm 83.0 | GDH-TPI counter-2 72.8
CCOC(=O)CCn1c2nc(C)cc(C)c2c(=O)n1-c1ccccc1	Mtb FBA inh 28.2 | Mtb FBA confirm 48.9 | GDH-TPI counter-2 40.7
COc1ccc(CN2CN(S(=O)(=O)c3cccs3)c3nc4ccccc4nc32)cc1	none
O=C(Oc1ccc(Br)cc1C(=S)N1CCCC1)c1ccccc1Cl	none
CCN(CC)CCCNC(=O)c1cn(C)c(=O)c2c1c1ccccc1n2C	Mtb FBA inh 30.1 | Mtb FBA confirm 83.3 | GDH-TPI counter-2 70.7
O=C(CN1C(=O)S/C(=C\c2ccccc2)C1=O)NCCCn1ccnc1	none
CC(=O)Nc1nc2c(F)cccc2s1	none
Cc1ccc(C2C(=O)c3ccccc3C2=O)cc1	none
Cc1cc(OC(C)C(=O)NCc2cccnc2)c2c(C)c(Cc3ccccc3)c(=O)oc2c1 (configuration not stated)	none
COc1ccc2oc(C(=O)OCC(=O)N3CC(C)OC(C)C3)c(C)c2c1 (configuration not stated)	Mtb FBA inh 36.2, Mtb betalactam inconclusive | Mtb FBA confirm inactive | GDH-TPI counter-2 22.8
Cc1ccc(-c2nc3ncccc3o2)cc1NC(=O)CC(C)C	Mtb FBA inh 29.9 | Mtb FBA confirm inactive | GDH-TPI counter-2 inactive
Cc1ccc(/C=C2\OC(=O)c3ccccc32)cc1	Mtb FBA inh 45 | Mtb FBA confirm inactive | GDH-TPI counter-2 inactive
CCOC(=O)c1cc(C(=O)NNC(=O)c2cccc([N+](=O)[O-])c2)c(C)nc1C	none (no result: Mtb betalactam, RecA splice inh, Rv3671c inh, Mtb UGM inh)
N#C/C(=C\c1ccc(O)cc1)c1nc2ccccc2o1	none
CC(O)c1cc2c(cc1NC(=O)c1cnn3c1NC(c1ccco1)CC3C(F)(F)F)OCO2 (configuration not stated)	Mtb FBA inh 48 | Mtb FBA confirm 57 | GDH-TPI counter-2 55
CCOC(=O)C1=CCN(S(=O)(=O)c2ccccc2F)C1c1ccc(F)cc1 (configuration not stated)	none (no result: GDH-TPI counter-1, Mtb betalactam, RecA splice inh, Rv3671c inh, Mtb UGM inh)
CCc1nccc2c1[nH]c1ccccc12	Mtb FBA inh 81 | Mtb FBA confirm active | GDH-TPI counter-2 161
Cc1cccc(C(=O)Nc2ccc3c(c2)C(=O)NC3=O)c1	Mtb FBA inh 44.6 | Mtb FBA confirm inactive | GDH-TPI counter-2 inactive
Cc1ccn2cc(CCNC(=O)COc3ccccc3)nc2c1	Mtb FBA inh 35.3 | Mtb FBA confirm 46.1 | GDH-TPI counter-2 30.1
N#Cc1c(NC(=O)COC(=O)c2nccnc2N)sc2c1CCCC2	none
COc1cc(C(=O)N(Cc2cccnc2)Cc2cc3cc4c(cc3[nH]c2=O)OCCO4)cc(OC)c1OC	Mtb FBA inh 28 | Mtb FBA confirm 110 | GDH-TPI counter-2 87
CCOC(=O)C1CCN(C(=O)COC(=O)c2oc3ccc(OC)cc3c2C)CC1	Mtb FBA inh 40.1 (no result: RecA splice inh, Mtb UGM inh) | Mtb FBA confirm 85.6 | GDH-TPI counter-2 46.5
CN1CCN(NC(=O)c2cc(-c3ccc(Cl)s3)nc3ccccc23)CC1	Mtb FBA inh 73.0 (no result: RecA splice inh) | Mtb FBA confirm 65.2 | GDH-TPI counter-2 41.6
CCCN(CC(=O)Nc1ccccc1C)C(=O)c1ccc(C2SCCS2)cc1	none (no result: RecA splice inh)
CC(=O)NC(c1ccccc1)c1cccnc1 (configuration not stated)	none
COCc1[nH]nc2c1C(c1ccccc1Cl)C(C#N)=C(N)O2 (configuration not stated)	none
CCOC(=O)c1sc(-c2ccccc2)cc1NC(=O)CSc1nnnn1C	none
CCOC(=O)c1sc2cccc(F)c2c1N	Mtb FBA inh 103.2 | Mtb FBA confirm active | GDH-TPI counter-2 197.8
COCc1cc(=O)n2[nH]c(-c3ccc(C)cc3)cc2n1	Mtb FBA inh 35.0 | Mtb FBA confirm 152.4 | GDH-TPI counter-2 107.6
CSc1cccc(NC(=O)CCCOc2cc(=O)n(C)c3ccccc23)c1	none (no result: Mtb betalactam, RecA splice inh, Rv3671c inh, Mtb UGM inh)
O=C1CN(C(=O)CNCc2ccccc2)c2ccccc2N1	none
Cc1cc2c(c(=O)n1CC1CCCO1)C(c1ccco1)C(C#N)=C(N)O2 (configuration not stated)	Mtb FBA inh 31.6 | Mtb FBA confirm 40.8 | GDH-TPI counter-2 37.9
O=C1C(NS(=O)(=O)c2ccc(Br)cc2)=C(N2CCCCC2)C(=O)c2ccccc21	none
CCC(C)NC(=O)c1cnn2c(C)c3c(nc12)CCCC3 (configuration not stated)	Mtb FBA inh 46 | Mtb FBA confirm active | GDH-TPI counter-2 active
CC(C)C(NCC(=O)Nc1ccccc1C(=O)NC1CC1)c1ccccc1 (configuration not stated)	none (no result: RecA splice inh)
CCc1cc(=O)oc2cc(C)cc(OC(C)C(=O)NCc3ccncc3)c12 (configuration not stated)	Mtb FBA inh 84.1 | Mtb FBA confirm inactive | GDH-TPI counter-2 inactive
CC(C)n1c(=O)c2ccccc2n1Cc1cn(-c2ccc(Cl)cc2)nn1	Mtb FBA inh 55.8 (no result: GDH-TPI counter-1, Mtb betalactam, RecA splice inh, Rv3671c inh, Mtb UGM inh) | Mtb FBA confirm 35.3 | GDH-TPI counter-2 29.9
O=C(/C=C/c1cccs1)NC(=S)NNC(=O)c1ccccc1O	Mtb FBA inh 27.9 | Mtb FBA confirm inactive | GDH-TPI counter-2 inactive
Cc1ccc(Nc2nc(N)c([N+](=O)[O-])c(N3CCOCC3)n2)cc1C	none
Cc1ccc(NS(=O)(=O)c2cc(-c3cc(C)no3)ccc2C(C)C)nc1	Mtb FBA inh 37.3 | Mtb FBA confirm 29.1 | GDH-TPI counter-2 24.0
COc1ccccc1Oc1coc2cc(O)ccc2c1=O	Mtb FBA inh 30.6 | Mtb FBA confirm active | GDH-TPI counter-2 active
